Experimental data published in PubChem BioAssay (EPA / NIEHS).
Activity calls are given as the source filed them. Rule for the calls: active = hit-call score of the fitted dose curve at least 0.9, where 1 is the maximum; inactive = score below 0.9.

Key:
Conditions in all cases: mRNA level, 48 h; actives raise or lower the signal
[1] = read-out: growth arrest and DNA damage 45 (GADD45B), GADD45B (gene 4616); assay: LTEA_HepaRG_GADD45B: Life Technologies and Expression Analysis (LTEA) Assay for growth arrest and DNA damage 45 (GADD45B) using HepaRG (AID 2283461)
Procedure, shortened: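 HepaRG, ~100,000 cells/well, 48 h plating; serum-free induction medium; cpd 100 uM top, half-log x8, 0.5% DMSO, duplicate, 48 h; lysis in RLT, RNA isolation, qRT-PCR; norm ACTB/GAPDH/POLR2A; bidirectional fit vs DMSO.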

[2] = read-out: ABC Transporter (ABCC3), ABCC3 (gene 8714); assay: LTEA_HepaRG_ABCC3: Life Technologies and Expression Analysis (LTEA) Assay for ABC Transporter (ABCC3) using HepaRG (AID 2283462)
Procedure, shortened: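 Human HepaRG, 48 h dosing, 8-pt half-log series from 100 uM, 0.5% DMSO vehicle, duplicates. ABCC3 mRNA by TaqMan qRT-PCR, housekeeping-normalized; bidirectional curve fit vs DMSO.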

[3] = read-out: ABC Transporter (ABCB11), ABCB11 (gene 8647); assay: LTEA_HepaRG_ABCB11: Life Technologies and Expression Analysis (LTEA) Assay for ABC Transporter (ABCB11) using HepaRG (AID 2283463)
Procedure, shortened: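 Differentiated human HepaRG cells in serum-free induction medium, dosed in duplicate for 48 h. Eight-point half-log series from 100 uM in 0.5% DMSO; ABCB11 mRNA by qRT-PCR, normalized to ACTB, GAPDH, POLR2A, fitted bidirectionally versus DMSO.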

[4] = read-out: ABC Transporter (ABCC2), ABCC2 (gene 1244); assay: LTEA_HepaRG_ABCC2: Life Technologies and Expression Analysis (LTEA) Assay for ABC Transporter (ABCC2) using HepaRG (AID 2283464)
Procedure, shortened: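 HepaRG, 48 h post-plating; serum-free induction medium; cpd 8-pt, 100 uM top, half-log, 0.5% DMSO, duplicate, 48 h. Readout: ABCC2 mRNA by qRT-PCR, norm. ACTB/GAPDH/POLR2A. Bidirectional fit vs DMSO baseline.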

[5] = read-out: Broad substrate specificity ATP-binding cassette transporter ABCG2 (Homo sapiens) (UniProt Q9UNQ0); assay: LTEA_HepaRG_ABCG2: Life Technologies and Expression Analysis (LTEA) Assay for ABC Transporter (ABCG2) using HepaRG (AID 2283465)
Procedure, shortened: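 Differentiated HepaRG cells were exposed for 48 h in serum-free induction medium to 8 half-log concentrations, top 100 uM, in 0.5% DMSO. ABCG2 mRNA was measured by qRT-PCR, normalized to ACTB, GAPDH and POLR2A, with bidirectional fitting versus DMSO.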

[6] = read-out: ATP-citrate lyase (ACLY), ACLY (gene 47); assay: LTEA_HepaRG_ACLY: Life Technologies and Expression Analysis (LTEA) Assay for ATP-citrate lyase (ACLY) using HepaRG (AID 2283466)
Procedure, shortened: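 Differentiated HepaRG cells exposed 48 h in serum-free induction medium to eight half-log concentrations up to 100 uM in 0.5% DMSO, duplicates. Transcript measured by Fluidigm TaqMan qRT-PCR, normalized to ACTB, GAPDH, POLR2A; bidirectional fit versus DMSO.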

[7] = read-out: Peroxisomal acyl-coenzyme A oxidase 1 (ACOX1) gene, ACOX1 (gene 51); assay: LTEA_HepaRG_ACOX1: Life Technologies and Expression Analysis (LTEA) Assay for Peroxisomal acyl-coenzyme A oxidase 1 (ACOX1) gene using HepaRG (AID 2283467)
Procedure, shortened: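 HepaRG cells, plated 48 h then switched to serum-free induction medium, were exposed in duplicate for 48 h to 8-point half-log concentrations up to 100 uM in 0.5% DMSO. ACOX1 mRNA was measured by qRT-PCR, normalized to ACTB/GAPDH/POLR2A, and fitted bidirectionally versus DMSO.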

[8] = read-out: Alkaline Phosphatase, Placental (ALPP) gene, ALPP (gene 250); assay: LTEA_HepaRG_ALPP: Life Technologies and Expression Analysis (LTEA) Assay for Alkaline Phosphatase, Placental (ALPP) gene using HepaRG (AID 2283468)
Procedure, shortened: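 HepaRG, 48 h plating then 48 h dosing, serum-free induction medium, 0.5% DMSO. 8 conc, half-log, max 100 uM, duplicates. Endpoint: ALPP transcript by qRT-PCR, housekeeping-normalized; gain or loss fitted vs DMSO.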

[9] = read-out: Bcl-2 (BAD) gene, BAD (gene 572); assay: LTEA_HepaRG_BAD: Life Technologies and Expression Analysis (LTEA) Assay for Bcl-2 (BAD) gene using HepaRG (AID 2283469)
Procedure, shortened: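 Differentiated HepaRG cells were exposed in duplicate in 0.5% DMSO for 48 h to eight-point half-log concentrations up to 100 uM. BAD mRNA was measured by Fluidigm TaqMan qRT-PCR, normalized to ACTB, GAPDH and POLR2A, and fitted bidirectionally against DMSO.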

[10] = read-out: Bcl-2 (BAX) gene, BAX (gene 581); assay: LTEA_HepaRG_BAX: Life Technologies and Expression Analysis (LTEA) Assay for Bcl-2 (BAX) gene using HepaRG (AID 2283470)
Procedure, shortened: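 HepaRG (human liver), 48 h exposure, duplicate wells. 8-pt curve, half-log from 100 uM, 0.5% DMSO. BAX transcript by TaqMan qRT-PCR; ACTB/GAPDH/POLR2A normalization; gain or loss vs DMSO baseline.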

[11] = read-out: adenosine kinase (ADK) gene, ADK (gene 132); assay: LTEA_HepaRG_ADK: Life Technologies and Expression Analysis (LTEA) Assay for adenosine kinase (ADK) gene using HepaRG (AID 2283471)
Procedure, shortened: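 ADK expression quantified by qRT-PCR, normalised to three housekeeping genes, after 48 h exposure of HepaRG cells to eight concentrations (top 100 uM, half-log steps, duplicate, 0.5% DMSO). Up- or down-regulation fitted relative to vehicle.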

[12] = read-out: Alpha-fetoprotein (AFP) gene, AFP (gene 174); assay: LTEA_HepaRG_AFP: Life Technologies and Expression Analysis (LTEA) Assay for Alpha-fetoprotein (AFP) gene using HepaRG (AID 2283472)
Procedure, shortened: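 HepaRG, single lot; 48 h post-plating -> serum-free induction medium; cpd 8-pt, 100 uM top, half-log, 0.5% DMSO, duplicate, 48 h. RNA -> qRT-PCR AFP, norm ACTB/GAPDH/POLR2A. Bidirectional fit vs DMSO.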

BCL2L11 (gene 10018) = assay: LTEA_HepaRG_BCL2L11: Life Technologies and Expression Analysis (LTEA) Assay for Bcl-2 (BCL2L11) gene using HepaRG (AID 2283473)
Procedure, shortened: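 Read-out is BCL2L11 transcript level by qRT-PCR, normalized to three housekeeping genes and fitted bidirectionally against 0.5% DMSO vehicle. HepaRG cells received chemicals for 48 h in serum-free induction medium, 100 uM down in half-log dilutions.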

[13] = read-out: Apolipoprotein A-V (APOA5) gene, APOA5 (gene 116519); assay: LTEA_HepaRG_APOA5: Life Technologies and Expression Analysis (LTEA) Assay for Apolipoprotein A-V (APOA5) gene using HepaRG (AID 2283474)
Procedure, shortened: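 Readout is APOA5 transcript level by qRT-PCR on Fluidigm dynamic arrays, normalized to three housekeeping genes. HepaRG cultures received chemicals for 48 h at up to 100 uM (half-log steps, 0.5% DMSO), with gain or loss scored relative to DMSO.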

[14] = read-out: Apoptosis regulator Bcl-2 (Homo sapiens) (UniProt P10415); assay: LTEA_HepaRG_BCL2: Life Technologies and Expression Analysis (LTEA) Assay for Bcl-2 gene using HepaRG (AID 2283475)
Procedure, shortened: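 HepaRG, plated 48 h then switched to serum-free induction medium; dosed 48 h, 8 conc. (max 100 uM, half-log steps), duplicate, 0.5% DMSO. Lysis in RLT, RNA isolated, TaqMan qRT-PCR for BCL2; ACTB/GAPDH/POLR2A normalisation; bidirectional fit vs DMSO.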

[15] = read-out: Bcl-2 (BID) gene, BID (gene 637); assay: LTEA_HepaRG_BID: Life Technologies and Expression Analysis (LTEA) Assay for Bcl-2 (BID) gene using HepaRG (AID 2283476)
Procedure, shortened: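 Transcript levels of BID, measured by qRT-PCR and normalized to three housekeeping genes, were fitted bidirectionally against DMSO controls. Cells were HepaRG, dosed 48 h at up to 100 uM.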

Caspase-3 (Homo sapiens) = Caspase-3 (Homo sapiens) (UniProt P42574); assay: LTEA_HepaRG_CASP3: Life Technologies and Expression Analysis (LTEA) Assay for cysteine-aspartic acid protease (CASP3) using HepaRG (AID 2283477)
Sequence of Caspase-3 (Homo sapiens) (P42574 whole entry, looked up): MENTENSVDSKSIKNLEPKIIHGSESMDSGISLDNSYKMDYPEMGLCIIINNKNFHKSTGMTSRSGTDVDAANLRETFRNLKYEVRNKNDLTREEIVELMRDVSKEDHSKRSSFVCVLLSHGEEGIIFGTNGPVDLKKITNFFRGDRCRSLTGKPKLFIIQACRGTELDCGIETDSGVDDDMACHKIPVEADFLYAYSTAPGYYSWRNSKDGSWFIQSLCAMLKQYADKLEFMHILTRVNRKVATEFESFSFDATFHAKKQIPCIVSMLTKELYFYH
Procedure, shortened: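 Read-out is CASP3 mRNA level by TaqMan qRT-PCR in human HepaRG cells after 48 h chemical exposure. Eight half-log concentrations topping at 100 uM were tested in 0.5% DMSO; gain or loss was fitted relative to DMSO.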

[16] = read-out: Cytochrome P450 (CYP24A1), CYP24A1 (gene 1591); assay: LTEA_HepaRG_CYP24A1: Life Technologies and Expression Analysis (LTEA) Assay for Cytochrome P450 (CYP24A1) using HepaRG (AID 2283478)
Procedure, shortened: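 HepaRG, 48 h chemical exposure, 8-pt half-log CRC from 100 uM, 0.5% DMSO vehicle, duplicates. Endpoint: CYP24A1 mRNA by Fluidigm TaqMan qRT-PCR, normalized ACTB/GAPDH/POLR2A; gain/loss fit vs DMSO.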

[17] = read-out: Cytochrome P450 (CYP1A2), CYP1A2 (gene 1544); assay: LTEA_HepaRG_CYP1A2: Life Technologies and Expression Analysis (LTEA) Assay for Cytochrome P450 (CYP1A2) using HepaRG (AID 2283479)
Procedure, shortened: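 CYP1A2 transcript induction or loss, quantified by Fluidigm qRT-PCR against three housekeeping genes, was fitted bidirectionally against 0.5% DMSO controls. Human HepaRG cells received eight half-log concentrations from 100 uM over 48 h.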

[18] = read-out: cysteine-aspartic acid protease (CASP8), CASP8 (gene 841); assay: LTEA_HepaRG_CASP8: Life Technologies and Expression Analysis (LTEA) Assay for cysteine-aspartic acid protease (CASP8) using HepaRG (AID 2283480)
Procedure, shortened: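 Differentiated HepaRG cells in serum-free induction medium, 48 h exposure, eight-point half-log series from 100 uM in 0.5% DMSO, duplicates. CASP8 mRNA by qRT-PCR, normalized to ACTB, GAPDH, POLR2A; bidirectional fit versus DMSO.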

Measured: AC50

Sequence of Apoptosis regulator Bcl-2 (Homo sapiens) (P10415 whole entry, looked up): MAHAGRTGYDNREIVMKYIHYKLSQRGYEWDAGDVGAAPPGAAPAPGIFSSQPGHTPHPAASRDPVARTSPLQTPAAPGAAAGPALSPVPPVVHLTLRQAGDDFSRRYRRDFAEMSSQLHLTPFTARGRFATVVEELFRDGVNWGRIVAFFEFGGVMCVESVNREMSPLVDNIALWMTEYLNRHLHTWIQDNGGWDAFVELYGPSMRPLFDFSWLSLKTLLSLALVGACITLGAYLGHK
Sequence of Broad substrate specificity ATP-binding cassette transporter ABCG2 (Homo sapiens) (Q9UNQ0 whole entry, looked up): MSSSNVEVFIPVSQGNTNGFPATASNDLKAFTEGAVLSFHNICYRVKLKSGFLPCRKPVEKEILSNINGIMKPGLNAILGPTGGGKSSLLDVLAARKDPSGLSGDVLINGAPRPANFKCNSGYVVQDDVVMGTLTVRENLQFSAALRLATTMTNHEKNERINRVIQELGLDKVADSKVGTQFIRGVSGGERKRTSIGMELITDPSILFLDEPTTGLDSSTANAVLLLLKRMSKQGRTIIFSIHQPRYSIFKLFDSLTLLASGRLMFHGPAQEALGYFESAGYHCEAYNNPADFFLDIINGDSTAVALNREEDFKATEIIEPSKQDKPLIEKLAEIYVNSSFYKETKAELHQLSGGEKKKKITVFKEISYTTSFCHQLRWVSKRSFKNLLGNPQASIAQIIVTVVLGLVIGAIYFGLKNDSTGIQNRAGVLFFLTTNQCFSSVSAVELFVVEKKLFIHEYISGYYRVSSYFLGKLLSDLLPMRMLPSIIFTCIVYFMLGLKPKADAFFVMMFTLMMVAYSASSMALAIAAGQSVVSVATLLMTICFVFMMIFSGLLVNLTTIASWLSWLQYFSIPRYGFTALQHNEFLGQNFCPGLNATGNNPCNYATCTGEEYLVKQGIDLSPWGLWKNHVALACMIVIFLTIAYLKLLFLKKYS

CC1=CC(=O)CC(C)(C)C1
inactive: [1] | [2] | [3] | [4] | [5] | [6] | [7] | [8] | [9] | [10] | [11] | [12] | BCL2L11 (gene 10018) | [13] | [14] | [15] | Caspase-3 (Homo sapiens) | [16] | [17] | [18]

Clc1nc(Cl)c(Cl)c(Cl)c1Cl
inactive: [1] | [2] | [3] | [4] | [5] | [6] | [7] | [8] | [9] | [10] | [11] | [12] | BCL2L11 (gene 10018) | [13] | [14] | [15] | Caspase-3 (Homo sapiens) | [16] | [17] | [18]

CCOC(=O)CC(CC(=O)OCC)(OC(C)=O)C(=O)OCC
active: [17] 20.5 µM
inactive: [1] | [2] | [3] | [4] | [5] | [6] | [7] | [8] | [9] | [10] | [11] | [12] | BCL2L11 (gene 10018) | [13] | [14] | [15] | Caspase-3 (Homo sapiens) | [16]

CC(=O)OCCC(C)C
inactive: [1] | [2] | [3] | [4] | [5] | [6] | [7] | [8] | [9] | [10] | [11] | [12] | BCL2L11 (gene 10018) | [13] | [14] | [15] | Caspase-3 (Homo sapiens) | [16] | [17]

CC(C)CCO
inactive: [1] | [2] | [3] | [4] | [5] | [6] | [7] | [8] | [9] | [10] | [11] | [12] | BCL2L11 (gene 10018) | [13] | [14] | [15] | Caspase-3 (Homo sapiens) | [16] | [17]

C=CC(=C)CCC=C(C)C
inactive: [1] | [2] | [3] | [4] | [5] | [6] | [7] | [8] | [9] | [10] | [11] | [12] | BCL2L11 (gene 10018) | [13] | [14] | [15] | Caspase-3 (Homo sapiens) | [16]
active: [17] 27.2 µM
